According to PubChem BioAssay:
Unmarked numbers belong to inactive results. How the calls were made is not given here.

Molecular target: Pantothenate synthetase (Mycobacterium tuberculosis (strain ATCC 25618 / H37Rv)) (UniProt P9WIL5)
Test: Recombinant Mtb pantothenate synthetase (PanC) inhibitors, coupled enzyme, confirmatory (AID 375);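 further: 0% = full reaction with vehicle and 100% = no enzyme background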
Conditions: coupled enzyme assay; at 10 µM, stronger effect = higher value

Chain of Pantothenate synthetase (Mycobacterium tuberculosis (strain ATCC 25618 / H37Rv)) (P9WIL5 whole entry, looked up): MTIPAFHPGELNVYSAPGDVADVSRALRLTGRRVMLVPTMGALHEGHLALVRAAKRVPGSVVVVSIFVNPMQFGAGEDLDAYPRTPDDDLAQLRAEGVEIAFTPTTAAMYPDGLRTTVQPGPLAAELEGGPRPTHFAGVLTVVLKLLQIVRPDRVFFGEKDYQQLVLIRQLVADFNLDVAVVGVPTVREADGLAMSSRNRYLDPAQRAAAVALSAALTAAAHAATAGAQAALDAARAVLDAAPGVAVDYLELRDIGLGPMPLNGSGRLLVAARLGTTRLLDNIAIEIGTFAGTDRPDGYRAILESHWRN

In order of rising inhibition:
1. Cc1cccc(CN2CCC(CNC(=O)C3CCCN(S(=O)(=O)c4cnc[nH]4)C3)CC2)c1 (stereo not drawn)  0%
2. O=C(Nc1ccc2oc(-c3ccncc3)nc2c1)c1cccs1  0%
3. COCC(=O)Nc1sc2c(c1C(=O)OC)C(C(=O)OC)CC2 (stereo not drawn)  0%
4. N#Cc1c(NC(=O)CSc2nc(N)cc(=O)[nH]2)sc2c1CCCCCC2  0%
5. CC(C)(C)OC(=O)N1CC=C2C(C#N)=C(N)C(C#N)(C#N)C(c3cccs3)C2C1 (stereo not drawn)  0%
6. Cc1ccc(S(=O)(=O)NCC2CCC(C(=O)NCCCN3CCOCC3)CC2)cc1 (stereo not drawn)  0%
7. CCOC(=O)N1CCC(NC(=O)C2CCCN(C(=O)c3cc4sccc4n3C)C2)CC1 (stereo not drawn)  0%
8. COc1ccc(Cl)cc1C(=O)n1nc(C)cc1C  0%
9. COC(=O)c1ccc2c(c1)nc(C)n2CCO  0%
10. COC(=O)c1ccc(C)c(NS(=O)(=O)c2ccc3c(c2)OCCO3)c1  0%
11. O=C(c1cccs1)N(Cc1ccco1)Cc1cc2ccccc2[nH]c1=O  0%
12. COc1ccc(OC)c(Nc2nc(-c3sc(N)nc3C)cs2)c1  0%
13. O=S(=O)(Nc1cccnc1)c1ccc2c(c1)OCCO2  1%
14. Cc1cccc(N2C(=O)CC(N3CCN(c4cccc(C(F)(F)F)c4)CC3)C2=O)c1 (stereo not drawn)  1%
15. CCOC(=O)c1sc(=NC(=O)c2ccc(OC)c(OC)c2)n(C)c1C  2%
16. COc1ccc2cc(C(c3nnnn3C3CCCCC3)N3CCCCCC3)c3nnnn3c2c1 (stereo not drawn)  3%
17. O=C(CSCc1cccs1)N1CCCC1  3%
18. CCOCC(=O)Nc1nc2c(s1)C(=O)CC(C)(C)C2  5%
19. Cc1cc(C)c2c(n1)sc1c(N3CCOCC3)ncnc12  5%
20. CCCCn1c(SCc2ccc(Cl)cc2)nc2c1c(=O)[nH]c(=O)n2C  6%
21. CC(C)[C@H](NC(=O)[C@@H]1CSCN1C(=O)OC(C)(C)C)C(=O)NCC1CCC(C(=O)O)CC1 (stereo partly drawn)  7%
22. CN(c1ccccc1C(N)=O)S(=O)(=O)c1ccccc1  10%
23. CN(C)C(=O)CSc1nnc([C@H](Cc2c[nH]c3ccccc23)NC(=O)OC(C)(C)C)o1  13%
